# Assay results reported in PubChem BioAssay.
# Where “and” joins values, the source holds several entries; their conditions need not be identical. Equal entries are not always repeated. Calls of active or inactive are those of the source.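 How the source made its calls, unless noted: active means mean inhibition above 46.68%, the untreated control wells mean plus 3 SD; inactive means the rest.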 Bridge positions count the residues as written; N and C are the ends. Square brackets hold non-standard residues; d marks the D form. Peptide text beside a SMILES is read from it.
# Key:
# [1] = target: Nuclear receptor coactivator 3 (Homo sapiens) (UniProt Q9Y6Q9); assay: NCOA3 GAL4-fusion reporter inhibition – cell-based, luminescence, quadruplicate, confirmation (AID 588792;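 active means mean inhibition over 43.08%, the solvent-only control mean plus 3 SD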;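 further: 0% = DMSO treated cells and 100% = gossypol at 36 µM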); conditions: HEK293 GAL4-SRC3 luciferase reporter, at 3.6 µM, active compounds read high
# Sequence of Nuclear receptor coactivator 3 (Homo sapiens) (Q9Y6Q9 whole entry, looked up, the tested form may be a part): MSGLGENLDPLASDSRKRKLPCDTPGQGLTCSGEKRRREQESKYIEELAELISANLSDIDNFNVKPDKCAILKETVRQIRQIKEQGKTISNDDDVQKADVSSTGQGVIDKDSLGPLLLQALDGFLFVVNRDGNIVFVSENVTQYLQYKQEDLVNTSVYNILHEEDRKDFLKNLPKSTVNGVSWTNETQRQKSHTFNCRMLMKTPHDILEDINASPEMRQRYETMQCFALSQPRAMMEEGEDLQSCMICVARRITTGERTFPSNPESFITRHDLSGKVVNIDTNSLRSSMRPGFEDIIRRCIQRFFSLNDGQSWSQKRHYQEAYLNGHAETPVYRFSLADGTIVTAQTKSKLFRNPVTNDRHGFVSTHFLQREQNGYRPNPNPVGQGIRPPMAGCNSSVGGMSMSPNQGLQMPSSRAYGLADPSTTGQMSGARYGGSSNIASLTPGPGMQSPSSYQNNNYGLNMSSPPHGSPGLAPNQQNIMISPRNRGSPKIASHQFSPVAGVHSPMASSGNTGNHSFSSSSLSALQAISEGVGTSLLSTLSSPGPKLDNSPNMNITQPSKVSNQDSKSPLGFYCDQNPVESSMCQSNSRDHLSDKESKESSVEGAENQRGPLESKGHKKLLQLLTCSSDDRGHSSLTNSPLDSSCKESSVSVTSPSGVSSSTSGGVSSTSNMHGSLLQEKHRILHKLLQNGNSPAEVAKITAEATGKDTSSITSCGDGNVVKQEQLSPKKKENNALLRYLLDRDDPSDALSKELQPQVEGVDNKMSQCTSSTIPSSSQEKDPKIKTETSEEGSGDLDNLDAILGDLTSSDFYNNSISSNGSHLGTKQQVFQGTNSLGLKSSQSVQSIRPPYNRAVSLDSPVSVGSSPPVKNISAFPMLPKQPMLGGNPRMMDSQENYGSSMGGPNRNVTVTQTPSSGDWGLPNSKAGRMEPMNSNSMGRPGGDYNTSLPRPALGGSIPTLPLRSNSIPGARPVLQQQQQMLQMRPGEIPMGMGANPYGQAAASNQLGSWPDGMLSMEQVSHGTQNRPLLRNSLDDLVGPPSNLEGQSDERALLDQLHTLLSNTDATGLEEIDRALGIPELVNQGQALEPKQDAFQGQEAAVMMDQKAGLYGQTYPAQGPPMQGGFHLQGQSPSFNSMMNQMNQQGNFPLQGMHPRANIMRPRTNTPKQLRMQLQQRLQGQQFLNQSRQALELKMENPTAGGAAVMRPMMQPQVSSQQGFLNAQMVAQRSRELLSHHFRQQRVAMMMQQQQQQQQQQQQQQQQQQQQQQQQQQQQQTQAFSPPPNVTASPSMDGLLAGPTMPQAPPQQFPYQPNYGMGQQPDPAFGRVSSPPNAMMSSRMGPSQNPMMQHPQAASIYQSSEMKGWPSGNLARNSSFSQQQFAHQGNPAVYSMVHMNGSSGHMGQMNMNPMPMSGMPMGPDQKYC
# [2] = tested on: transactivating tegument protein VP16 (Human herpesvirus 1), Gal4-VP16 luciferase reporter; assay: repression of VP16-driven luciferase reporter – cell-based, luminescence, high throughput, counter-screen for SRC3 inhibitor project (AID 588794; in the data active means inhibition above about 30%); conditions: mammalian cells, at 3.6 µM, active compounds read high
# [3] = target: Nuclear receptor coactivator 1 (Homo sapiens) (UniProt Q15788); assay: NCOA1 GAL4-fusion reporter inhibition – cell-based, luminescence, quadruplicate, confirmation (AID 588820); conditions: HEK293 GAL4-SRC1 luciferase reporter, at 3.6 µM, active compounds read high;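 further: 0% = DMSO wells and 100% = gossypol 36 µM treated wells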
# Sequence of Nuclear receptor coactivator 1 (Homo sapiens) (Q15788 whole entry, looked up, the tested form may be a part): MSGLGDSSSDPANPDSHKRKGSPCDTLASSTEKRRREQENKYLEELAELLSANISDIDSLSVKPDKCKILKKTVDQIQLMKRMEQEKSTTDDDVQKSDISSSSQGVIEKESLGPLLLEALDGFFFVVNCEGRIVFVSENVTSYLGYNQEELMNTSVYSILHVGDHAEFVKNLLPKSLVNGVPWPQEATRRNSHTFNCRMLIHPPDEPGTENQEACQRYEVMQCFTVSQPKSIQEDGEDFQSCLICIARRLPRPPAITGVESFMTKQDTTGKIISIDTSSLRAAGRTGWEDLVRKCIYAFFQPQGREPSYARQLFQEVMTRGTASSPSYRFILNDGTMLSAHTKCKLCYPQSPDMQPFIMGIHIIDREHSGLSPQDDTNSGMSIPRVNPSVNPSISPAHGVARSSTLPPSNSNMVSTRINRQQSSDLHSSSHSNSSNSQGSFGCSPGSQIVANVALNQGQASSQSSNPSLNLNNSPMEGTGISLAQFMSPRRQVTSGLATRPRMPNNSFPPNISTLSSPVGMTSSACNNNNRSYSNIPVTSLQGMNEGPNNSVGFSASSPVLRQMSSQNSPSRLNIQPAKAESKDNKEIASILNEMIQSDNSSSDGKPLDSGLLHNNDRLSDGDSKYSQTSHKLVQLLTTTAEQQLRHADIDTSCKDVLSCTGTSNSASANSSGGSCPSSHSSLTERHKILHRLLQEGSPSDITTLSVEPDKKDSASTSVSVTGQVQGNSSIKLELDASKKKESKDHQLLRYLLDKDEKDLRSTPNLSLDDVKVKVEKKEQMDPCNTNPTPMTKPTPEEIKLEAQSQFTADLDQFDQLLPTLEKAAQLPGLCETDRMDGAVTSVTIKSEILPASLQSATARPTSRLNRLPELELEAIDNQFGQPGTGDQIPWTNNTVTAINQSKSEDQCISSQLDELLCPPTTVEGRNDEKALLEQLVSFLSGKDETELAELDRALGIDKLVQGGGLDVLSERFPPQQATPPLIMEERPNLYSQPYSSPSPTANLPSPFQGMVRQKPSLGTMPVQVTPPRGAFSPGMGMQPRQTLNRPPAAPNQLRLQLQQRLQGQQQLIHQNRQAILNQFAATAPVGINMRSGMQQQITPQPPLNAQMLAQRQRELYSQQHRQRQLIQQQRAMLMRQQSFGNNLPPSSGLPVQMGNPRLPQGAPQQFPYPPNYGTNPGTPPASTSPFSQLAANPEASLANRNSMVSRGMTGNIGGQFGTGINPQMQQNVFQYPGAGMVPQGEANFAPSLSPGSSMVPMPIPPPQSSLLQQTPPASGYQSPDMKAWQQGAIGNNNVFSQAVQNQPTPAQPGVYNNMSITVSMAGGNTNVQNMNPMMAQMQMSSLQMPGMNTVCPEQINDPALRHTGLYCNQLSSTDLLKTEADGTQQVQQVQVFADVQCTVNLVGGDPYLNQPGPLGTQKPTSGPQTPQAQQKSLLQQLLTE
# [4] = repression of VP16-driven luciferase reporter – cell-based, luminescence, high throughput, counter-screen for SRC1 inhibitor project (AID 588824; in the data active means inhibition above about 25%); conditions: cell-based VP16 transactivation luciferase luminescence; at 3.6 µM; active compounds read high
# [5] = StAR promoter reporter inhibitors, counter-screen for LRH-1 inverse agonist project, cell-based, luminescence, high throughput (AID 651611; in the data active means inhibition above about 28%); conditions: StAR promoter luciferase reporter counterscreen, at 3.6 µM, active compounds read high
# [6] = target: Nuclear receptor subfamily 5 group A member 2 (Homo sapiens) (UniProt O00482); assay: NR5A2 activity suppression in reporter cells – cell-based, luminescence, confirmation (AID 651613; in the data active means inhibition above about 42%;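 further: HEK293T cells co-transfected with LRH-1 and StAR promoter luciferase reporter; 0% = vehicle wells and 100% = parental cells lacking receptor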); conditions: cell-based LRH-1 luciferase reporter, inverse agonism; at 3.6 µM; active compounds read high
# [7] = target: Steroidogenic factor 1 (Homo sapiens) (UniProt Q13285); assay: inverse agonism at SF1 nuclear receptor – cell-based, luminescence, high throughput, counter-screen for LRH-1 inverse agonist project (AID 651614; in the data active means inhibition above about 44%;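 further: cells cotransfected with StAR promoter reporter and SF1 expression vector; 0% = vehicle on cells with receptor and 100% = vehicle on cells lacking receptor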); conditions: cell-based SF1 luciferase reporter, at 3.6 µM, active compounds read high
# Sequence of Steroidogenic factor 1 (Homo sapiens) (Q13285 whole entry, looked up, the tested form may be a part): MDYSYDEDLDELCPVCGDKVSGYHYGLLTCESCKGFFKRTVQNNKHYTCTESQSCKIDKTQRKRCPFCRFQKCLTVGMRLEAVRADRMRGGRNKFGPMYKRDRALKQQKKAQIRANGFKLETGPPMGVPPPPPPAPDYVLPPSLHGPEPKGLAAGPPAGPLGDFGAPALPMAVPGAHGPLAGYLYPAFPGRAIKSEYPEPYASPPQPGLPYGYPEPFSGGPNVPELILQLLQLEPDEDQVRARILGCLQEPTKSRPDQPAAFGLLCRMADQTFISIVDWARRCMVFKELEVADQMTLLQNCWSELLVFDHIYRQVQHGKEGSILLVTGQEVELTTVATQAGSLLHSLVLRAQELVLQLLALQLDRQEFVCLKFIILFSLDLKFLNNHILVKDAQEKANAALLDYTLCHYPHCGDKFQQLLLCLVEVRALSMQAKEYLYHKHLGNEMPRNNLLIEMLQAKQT
# [8] = compounds suppressing VP16-driven luciferase signal – cell-based, luminescence, high throughput, counter-screen for LRH-1 inverse agonist project (AID 651615; in the data active means inhibition above about 33%); conditions: Gal4-VP16 luciferase reporter cells, at 3.6 µM, active compounds read high
# [9] = tested on: transactivating tegument protein VP16 (Human herpesvirus 1); assay: compounds suppressing VP16-driven luciferase signal – cell-based, luminescence, single concentration, counter-screen for SRC2 inhibitor project (AID 652007; in the data active means inhibition above about 36%); conditions: cell-based VP16 transactivation luciferase reporter, at 8.9 µM, active compounds read high
# [10] = target: Nuclear receptor coactivator 2 (Homo sapiens) (UniProt Q15596); assay: inhibition of GAL4-SRC2 driven luciferase expression – cell-based, luminescence, HEK293, triplicate, confirmation (AID 652008;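 active means mean inhibition above 46.5%, the solvent-only control mean plus 3 SD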;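 further: 0% = DMSO-treated cells and 100% = Gossypol at 36 µM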); conditions: HEK293 GAL4-SRC2 luciferase reporter, at 8.9 µM, active compounds read high
# Sequence of Nuclear receptor coactivator 2 (Homo sapiens) (Q15596 whole entry, looked up, the tested form may be a part): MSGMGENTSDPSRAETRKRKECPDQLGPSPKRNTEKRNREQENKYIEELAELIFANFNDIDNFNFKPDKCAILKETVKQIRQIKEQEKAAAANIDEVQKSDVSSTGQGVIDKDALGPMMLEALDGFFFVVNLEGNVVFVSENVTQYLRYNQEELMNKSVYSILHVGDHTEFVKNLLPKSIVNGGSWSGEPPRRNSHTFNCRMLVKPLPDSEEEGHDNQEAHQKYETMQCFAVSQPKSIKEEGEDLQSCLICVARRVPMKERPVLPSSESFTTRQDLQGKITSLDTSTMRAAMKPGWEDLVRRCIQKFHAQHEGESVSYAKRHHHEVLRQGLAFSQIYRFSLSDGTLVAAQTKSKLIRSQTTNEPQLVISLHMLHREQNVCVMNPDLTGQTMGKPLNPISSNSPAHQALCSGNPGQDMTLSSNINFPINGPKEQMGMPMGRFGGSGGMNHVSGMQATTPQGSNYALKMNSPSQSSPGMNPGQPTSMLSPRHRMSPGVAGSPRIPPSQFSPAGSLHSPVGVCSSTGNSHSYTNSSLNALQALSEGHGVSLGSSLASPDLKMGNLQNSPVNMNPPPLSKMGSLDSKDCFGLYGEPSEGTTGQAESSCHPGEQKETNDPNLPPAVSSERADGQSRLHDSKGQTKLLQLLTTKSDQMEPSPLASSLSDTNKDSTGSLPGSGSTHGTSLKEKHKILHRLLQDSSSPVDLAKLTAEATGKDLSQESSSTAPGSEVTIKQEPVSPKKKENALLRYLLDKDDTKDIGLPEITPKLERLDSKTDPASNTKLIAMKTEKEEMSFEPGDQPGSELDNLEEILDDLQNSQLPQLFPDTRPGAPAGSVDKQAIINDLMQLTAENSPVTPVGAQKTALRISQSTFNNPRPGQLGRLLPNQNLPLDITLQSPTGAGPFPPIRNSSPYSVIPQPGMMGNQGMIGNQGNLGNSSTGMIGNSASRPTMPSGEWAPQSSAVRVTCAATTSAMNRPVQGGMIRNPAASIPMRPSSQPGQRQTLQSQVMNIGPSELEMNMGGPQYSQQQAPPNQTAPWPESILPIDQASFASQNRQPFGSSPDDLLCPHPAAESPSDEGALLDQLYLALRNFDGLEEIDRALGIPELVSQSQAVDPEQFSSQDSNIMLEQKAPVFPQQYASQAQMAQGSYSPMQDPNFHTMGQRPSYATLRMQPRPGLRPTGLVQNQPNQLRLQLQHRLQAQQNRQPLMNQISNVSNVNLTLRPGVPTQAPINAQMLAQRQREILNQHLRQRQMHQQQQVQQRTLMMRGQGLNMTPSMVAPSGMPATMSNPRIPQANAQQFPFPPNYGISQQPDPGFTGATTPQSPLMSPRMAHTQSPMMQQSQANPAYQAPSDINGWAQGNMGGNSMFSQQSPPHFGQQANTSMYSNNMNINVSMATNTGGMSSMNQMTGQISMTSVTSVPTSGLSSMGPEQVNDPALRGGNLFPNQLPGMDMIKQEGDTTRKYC
SMILES,inhibition [1],inhibition [2],inhibition [3],inhibition [4],inhibition [5],inhibition [6],inhibition [7],inhibition [8],inhibition [9],inhibition [10]
O=C1N(c2ccccc2)C[C@@H]2C[C@@H](c3cc4ccccc4o3)N3CCC[C@@]123,95.3% (active),96.3% (active),74.5% (active),94.7% (active),90.4% (active),109% (active),98% (active),98.4% (active),47.8% (active),43.3% (inactive)
CC(=O)Nc1ccc(SCC(=O)c2cc(C)n(-c3ccccc3F)c2C)cc1,41% (inactive),9.76% (inactive),-10.3% (inactive),-5.83% (inactive),-29.9% (inactive),-14.4% (inactive),-11.8% (inactive),-26% (inactive),-6.67% (inactive),38% (inactive)
CC[C@H](C)[C@@H]1NC(=O)[C@@H](CC(C)C)NC(=O)[C@H](C(C)C)NC(=O)[C@H]2CSSC[C@H](NC1=O)C(=O)N2 (cyclo(C[dC]V[dL]I); disulfide 1-2),99.9% (active),98.3% (active),99.6% (active),98% (active),96% (active),109% (active),97.7% (active),97.5% (active),98.3% (active),99.6% (active)
O=C(CN1C(=O)c2ccccc2S1(=O)=O)c1ccc2c(c1)OCCCO2,93.3% (active),92.4% (active),82.5% (active),91.8% (active),91% (active),99.8% (active),92.4% (active),90.3% (active),94.4% (active),98% (active)
CCCN(CCC)C1=CC(=[N+]2CCCC2)CC(C)(C)C1,25.5% (inactive),56.8% (active),36.1% (inactive),55.3% (active),38.3% (active),106% (active),78.8% (active),86.6% (active),29% (inactive),18.8% (inactive)
CC1CCC(C(C)C)C(OC(=O)Cn2c(-c3ccccc3)[n+](C)c3ccccc32)C1 (stereo not given),74.8% (active) and 54.2% (active),76.2% (active) and 68% (active),55.1% (active) and 49.6% (active),75.8% (active) and 65.7% (active),54% (active),108% (active),83.8% (active),94.5% (active),49.1% (active),30.4% (inactive)
C/C(CC(C)(C)C1CCCCC1)=N\NC(N)=S,72.2% (active),60.3% (active),48.5% (active),59% (active),45.6% (active),80.8% (active),82.8% (active),68.6% (active),43.8% (active),38.4% (inactive)
O=C(NCc1cccnc1)/C(=C\c1ccc(-c2ccc(Br)cc2)o1)S(=O)(=O)c1ccccc1,72.6% (active),56.9% (active),51.7% (active),55.1% (active),62.3% (active),92.3% (active),82% (active),80.8% (active),71.1% (active),68.7% (active)
O=C(Nc1nc2cc3c(cc2s1)OCCO3)C1=COCCO1,30.4% (inactive),26.9% (inactive),-78.2% (inactive),13.4% (inactive),24.4% (inactive),-3.27% (inactive),52.2% (active),4.13% (inactive),70.8% (active),81.6% (active)
CN=c1scc(-c2ccccc2F)n1/N=C/c1ccc[nH]1,89% (active),86.5% (active),71.6% (active),75.6% (active),87.2% (active),70.1% (active),85.6% (active),78.1% (active),87.7% (active),96.1% (active)
COCC(=O)OC1CCn2c1nc1c2C(=O)C(C)=C(NC(C)=O)C1=O (stereo not given),91.9% (active),86.7% (active),75.1% (active),85.7% (active),80.1% (active),99.7% (active),86.6% (active),90.8% (active),57.3% (active),73.5% (active)
O=C(N/N=C/c1ccc(O)cc1O)c1ccc(CN2C(=O)c3cccc4cccc2c34)cc1,67.2% (active),77.8% (active),78.5% (active),76.2% (active),84.8% (active),101% (active),89.2% (active),82.6% (active),-14.6% (inactive),18.8% (inactive)
C(=NN1CCCCCC1)c1ccc2ccccc2n1,88.6% (active),82.8% (active),68.3% (active),72.1% (active),87.8% (active),67% (active),87% (active),70.8% (active),92.4% (active),94.9% (active)
C=C(C(=O)c1ccccc1)C(NC(C)(C)C)c1ccccc1 (stereo not given),45% (active),90.4% (active),-116% (inactive),90.2% (active),58.5% (active),93.7% (active),87.4% (active),92.9% (active),78.7% (active),44.6% (inactive)
O=C(CSc1nnc(-c2cccnc2)s1)Nc1ccnc2ccccc12,32.3% (inactive),46.7% (active),-3.87% (inactive),51.2% (active),21% (inactive),57% (active),56.1% (active),55.6% (active),23.7% (inactive),35% (inactive)
O=C(CCC1CCCC1)Nc1ccc(C(=O)NCc2cccnc2)cc1,88.5% (active),43.3% (active),62.4% (active),24.4% (inactive),88% (active),98.7% (active),94.8% (active),66.9% (active),-5.72% (inactive),48.6% (active)
CC(=O)NC(c1ccc(C(C)C)cc1)c1ccc2cccnc2c1O (stereo not given),74.3% (active),58.4% (active),65.9% (active),60.9% (active),89.1% (active),105% (active),86.2% (active),75% (active),-23.1% (inactive),26.8% (inactive)
O=C(COC(=O)c1ccc[nH]c1=O)Nc1ccc(N2CCCCC2)cc1,54.4% (active),20.8% (inactive),42.2% (inactive),5.72% (inactive),42.1% (active),55% (active),41% (inactive),6.65% (inactive),45.1% (active),90.5% (active)
Cc1cc(C(=O)CSc2nnc3ccccn23)c(C)n1-c1ccccc1,20.3% (inactive),15.4% (inactive),-49.2% (inactive),-25.1% (inactive),23.4% (inactive),-38.6% (inactive),6.01% (inactive),-26.3% (inactive),34.8% (inactive),60.7% (active)
CNC1=C(N(C(C)=O)c2ccc(Br)cc2)C(=O)c2ccccc2C1=O,82.4% (active),84.8% (active),74.2% (active),84.8% (active),76.4% (active),97.4% (active),90.8% (active),89.3% (active),18.5% (inactive),48.9% (active)
Cc1ccc(NC(=O)O/N=C/c2c(C)nn(C(C)(C)C)c2C)cc1Cl,90.4% (active),88% (active),87.3% (active),85.3% (active),88.2% (active),93% (active),89.2% (active),86.5% (active),94.6% (active),98.3% (active)
Cc1cc(C(=O)COC(=O)C2=COCCO2)c(C)n1-c1ccccc1,32.9% (inactive),5.84% (inactive),-53.9% (inactive),-37.1% (inactive),23.9% (inactive),-86.4% (inactive),26.1% (inactive),-34.8% (inactive),68.8% (active),66.6% (active)
Cc1c(C)c2ccc(OCC(=O)Nc3ccccn3)c(C)c2oc1=O,78.5% (active),72.3% (active),50.1% (active),59.6% (active),67.5% (active),68.8% (active),76.4% (active),69.7% (active),81.3% (active),90.3% (active)
Nc1ccc(Oc2cccc(Oc3ccc(N)cc3)c2)cc1,43.4% (active),29.6% (active),24.3% (inactive),27.6% (active),47.8% (active),75.6% (active),67.8% (active),47.5% (active),88.8% (active),92.8% (active)
CC(C)Nc1ncnc2ccc(Br)cc12,74.3% (active),72.7% (active),65.3% (active),58.9% (active),17.8% (inactive),61.1% (active),58.4% (active),71% (active),20.2% (inactive),65.7% (active)
CC(C)(C)c1ccc(C(=O)N2CCCCCC2=O)cc1,58% (active),41% (active),35.8% (inactive),33.1% (active),45.6% (active),62.1% (active),56.1% (active),56.4% (active),63.6% (active),89.2% (active)
COc1ccc(C[C@H](N)C(=O)N[C@H]2[C@@H](O)[C@H](n3cnc4c(N(C)C)ncnc43)O[C@@H]2CO)cc1,97% (active),94.2% (active),89.3% (active),91.8% (active),97% (active),111% (active),99.4% (active),99.4% (active),91% (active),92.4% (active)
CCOc1ccc(-c2noc(CCC(=O)O)n2)cc1,18.2% (inactive),15.1% (inactive),18.5% (inactive),5% (inactive),27.3% (inactive),38.4% (inactive),23.1% (inactive),23.4% (inactive),71.3% (active),86.1% (active)
COc1ccccc1C(=O)N(CCC1CCCN1C)c1nc2ccccc2s1 (stereo not given),38.7% (inactive),14.6% (inactive),-24.3% (inactive),-21.5% (inactive),-41.5% (inactive),-79.1% (inactive),-54.7% (inactive),-44.3% (inactive),11.8% (inactive),53.8% (active)
